CHX counter: counter-screen hit for Shiga toxin inhibitors, cycloheximide; max response, %; 12% of 300,000 active; cell reporter, cycloheximide protein synthesis inhibition counterscreen; in the data active = max response mostly above about 13%, no sharp cut-off; inactive = mostly below about 14%; also: read at 38.3 µM for the half of the compounds with a filed dose
Pf growth 48h: inhibits P. falciparum growth in the first generation, 48 h | P. falciparum luciferase growth in erythrocytes, 48 h | Potency, µM (highest dose often 28.7 µM), most hits filed as inhibitors | 5.9% of 310,000 active | AID 504832
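Luminescence readout; reporter = integrated firefly luciferase in P. falciparum. RBC culture at 2% hematocrit, 0.1% parasitemia final, 37 C/5% CO2; decreased signal taken as growth inhibition.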
Pf growth 96h: P. falciparum growth inhibition at 96 hours | P. falciparum luciferase reporter growth, 96 h | Potency, µM (titrated, usually from 28.7 µM), actives largely listed as inhibitors | 6.9% of 320,000 active
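Cell-based qHTS: luciferase-tagged P. falciparum in erythrocytes (2% hematocrit, 0.05% parasitemia final) incubated with compounds for 96 hours, 37 C, 5% CO2; luciferase detection reagent then added and luminescence measured.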
HCMV inh: inhibitors of human cytomegalovirus; 4.5% of 410,000 active; HFF cells, HCMV-luciferase reporter, 72 h; active compounds read low; activity change, negative = inhibition, % at 57.5 µM; in the data active = activity change below about -60%; inconclusive = no clear call, values can overlap the other calls; inactive = above about -39%
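Two-dose cell screen: HFF monolayers treated with compounds and infected with luciferase-expressing HCMV at 1 PFU/cell, 72 h at 37C, then lysed for luciferase measurement.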
Shiga toxin inh: Shiga toxin inhibition; Vero cells, Shiga toxin protein synthesis inhibition reporter; inhibition, % at 38.7 µM; 9.2% of 290,000 active; AID 2315; in the data active = inhibition mostly above about 28%, no sharp cut-off; inactive = mostly below about 43%
Each line names hits and unclear results; the compound was inactive in the other large screens. Sampled rows, rich in hits. Any-hit rate of the full collection: about 20%. Unless noted, calls follow the shape of the dose curve; as a rule, active = well fitted inhibition curve with a large enough effect; inconclusive = small, poorly fitted or top-dose-only effect, or another doubt; inactive = no such curve, though single readings can be large or run the other way.

CCCn1c(CCc2ccccc2)n[nH]c1=S	Pf growth 96h inconclusive, HCMV inh inconclusive
C=C(C)CSc1nnc([C@@H](N)Cc2ccccc2)o1	CHX counter 18, Pf growth 96h inconclusive
NC(Cc1ccc(C(F)(F)F)cc1)c1csc(NC(=O)NCCc2ccccc2)n1 (stereo not given)	HCMV inh -101 (no result: CHX counter, Pf growth 48h, Pf growth 96h, Shiga toxin inh)
Cc1cc(NC(=O)CCC(=O)N(CC(=O)NCC2CCCO2)c2ccc(C)c(C)c2)no1 (stereo not given)	none
CC(=O)Nc1ccc(Sc2ncccc2C(=O)Nc2ccc(F)cc2)cn1	Pf growth 48h 13µM, Pf growth 96h 6.6µM, HCMV inh inconclusive
O=C1Nc2ccccc2C(O)(C(=O)NCc2ccco2)N1c1ccc(Cl)cc1 (stereo not given)	CHX counter 18 (no result: Pf growth 96h, HCMV inh)
CC(=O)Nc1cccc(NC(=O)C(=O)NCC(c2ccco2)N2CCc3ccccc3C2)c1 (stereo not given)	Pf growth 48h 11.7µM, Pf growth 96h inconclusive, HCMV inh inconclusive (no result: CHX counter, Shiga toxin inh)
CCCC(=O)N(c1ccc(OC)cc1)C1C=CS(=O)(=O)C1 (stereo not given)	none
FC(F)(F)c1cccc(-c2noc(CN3CCOCC3)n2)c1	none
CC(=O)c1ccc(N/C=C\C(=O)c2ccc(C)cc2)cc1	CHX counter 53, Shiga toxin inh 112
Cc1c(C(=O)NCc2ccccn2)oc2ccccc12	CHX counter 32, Shiga toxin inh 39
Cc1ccccc1C(=O)N1CCC(n2nccc2NC(=O)C2CC2)CC1	none (no result: HCMV inh)
N#CC1=C(N)NC(SCC(=O)Nc2ccccc2)=C(C#N)C12CCCC2	Pf growth 48h 1.65µM
CCN(CC(=O)NCc1ccc(F)cc1)C(=O)c1ccc2c(c1)OCO2	none (no result: CHX counter, Shiga toxin inh)
CC(C)CCNC(=O)c1cc(C(=O)c2cc(F)ccc2O)cn(CCC(C)C)c1=O	Pf growth 48h 1.5µM, Pf growth 96h inconclusive
CCN=C1SC(CC(=O)Nc2ccc(C(F)(F)F)cc2)C(=O)N1CC (stereo not given)	Pf growth 48h 2.6µM
O=C(CSc1nnc(-c2cccnc2)o1)c1cc2ccccc2oc1=O	Pf growth 48h 7.4µM
COc1cccc(CNC(=O)C2(c3cccs3)CCOCC2)c1	none (no result: CHX counter, Pf growth 48h, Pf growth 96h, Shiga toxin inh)
CCOC(=O)[C@]12CCCC=C1N(Cc1ccccc1)C(=O)[C@H](CC(=O)NCCCCc1ccccc1)C2	none (no result: CHX counter, Pf growth 48h, Pf growth 96h, Shiga toxin inh)
COc1cc2c(cc1OC)C(COc1ccc3c(C)cc(=O)oc3c1)N(C(=O)c1cccc(C)c1)CC2 (stereo not given)	none (no result: CHX counter, Pf growth 48h, Pf growth 96h, Shiga toxin inh)
CSc1cccc(NC(=O)Cn2cnc(S(=O)(=O)N3CCCC3)c2)c1	none
CCN(CC)c1ccc(/C=C(\C#N)C(=O)NCc2ccco2)cc1	CHX counter 36, Pf growth 48h inconclusive, Pf growth 96h inconclusive, HCMV inh inconclusive, Shiga toxin inh 43
CCN1CCN(CCCNC(=O)C2c3ccccc3C(=O)N(c3ccc(OC)cc3)C2c2ccc(OC)cc2)CC1 (stereo not given)	HCMV inh -62
O=[N+]([O-])c1ccccc1C=NNC(=S)NN=Cc1ccccc1[N+](=O)[O-]	none (no result: CHX counter, Pf growth 48h, Pf growth 96h, Shiga toxin inh)
CCOCCCNC(=O)C1(O)c2ccccc2NC(=O)N1c1ccc(Cl)cc1 (stereo not given)	Pf growth 96h inconclusive
COC(=O)[C@]12CCCCC=C1N(Cc1ccc3c(c1)OCO3)C(=O)[C@H](CC(=O)N1CCN(C(=O)c3ccco3)CC1)C2	none (no result: CHX counter, Pf growth 48h, Pf growth 96h, Shiga toxin inh)
CCOc1ccc(-n2c(SCC(=O)Nc3ccc(OC)cc3)nc3c(c2=O)SCC3)cc1	HCMV inh inconclusive
COc1cc(/C=C/C(=O)OCC(=O)Nc2ccc([N+](=O)[O-])cc2)ccc1O	Pf growth 48h inconclusive, Pf growth 96h inconclusive, HCMV inh inconclusive
O=C(c1cccs1)N1CCC(C(=O)N2CCN(Cc3ccc4c(c3)OCO4)CC2)CC1	HCMV inh inconclusive
Cc1ccc(NC(=O)C(c2ccccc2)C2CCCC2)cc1 (stereo not given)	Pf growth 96h inconclusive
COc1ccc(N(CC(=O)Nc2ccc3c(c2)OCCO3)S(C)(=O)=O)c(OC)c1	CHX counter 34.0, Shiga toxin inh 76.0
CCN(CC)CCn1c(=N)n(CC(=O)c2ccc(Br)s2)c2ccccc21	Pf growth 48h 1.9µM, Pf growth 96h 1.9µM, HCMV inh -97
C/C(=N\NC(=O)NC1CCCCC1)c1ccco1	CHX counter 11.8
COc1ccc(C(CCNCc2ccc(N(C)C)cc2)C(C)C)cc1 (stereo not given)	Pf growth 48h 9.3µM, Pf growth 96h 7.4µM, HCMV inh -75
CCN1C(=O)C(=Cc2cccc(OC)c2Oc2ccc([N+](=O)[O-])cc2[N+](=O)[O-])SC1=S	Pf growth 48h 5.2µM, Pf growth 96h 10µM
N#C/C(=C\Nc1ccc2c(c1)OCCO2)C(=O)NCc1ccco1	Shiga toxin inh 32
O=C(OCc1nc(-c2ccccc2Cl)no1)c1ccco1	none (no result: CHX counter, Shiga toxin inh)
Cc1cc(F)ccc1NC(=O)C1CCC(CNS(=O)(=O)c2ccc3c(c2)CCCC(=O)N3)CC1 (stereo not given)	none (no result: CHX counter, Pf growth 48h, Pf growth 96h, Shiga toxin inh)
O=C1NC[C@H](CCCCN2C[C@H](Cc3ccccc3)N(Cc3ccccc3)C(=O)C2=O)N(CCC2CCCCC2)C1=O	none (no result: CHX counter, Pf growth 48h, Pf growth 96h, Shiga toxin inh)
CN(C)c1oc(-c2ccc(OCc3ccc(Cl)cc3)cc2)nc1C#N	Pf growth 96h inconclusive
O=C(C[C@@H]1C/C=C/CCCC(=O)O[C@H](c2ccccc2)CNC1=O)NCCO	none (no result: CHX counter, Pf growth 48h, Pf growth 96h, Shiga toxin inh)
CCOc1ccc(OCC)c(NC(=O)C2CCCN(C(=O)c3ccc(Cl)cc3)C2)c1 (stereo not given)	Pf growth 48h inconclusive, Pf growth 96h 9.3µM (no result: CHX counter, Shiga toxin inh)
COc1ccc(/C=C2\C(=O)NCC(=O)N2C)cc1	none (no result: Pf growth 48h)
CC(C)c1ccc2oc(-c3ccc(N)cc3)nc2c1	CHX counter 42, Shiga toxin inh 117
O=C(c1ccc(-c2ccc([N+](=O)[O-])cc2)o1)N1CCCCC1	CHX counter 43, Shiga toxin inh 93
O=C(O)CC1(CC(=O)Nc2nccs2)CCCCC1	none (no result: CHX counter, Pf growth 48h, Pf growth 96h, Shiga toxin inh)
Cc1cc(C)nc(Oc2ccc(Br)cc2Br)n1	CHX counter 25, Shiga toxin inh 77
Cc1cc2n(n1)C(c1ccco1)Nc1ccccc1-2 (stereo not given)	none (no result: Pf growth 96h)
CCc1ccc(NC(=O)c2nn(-c3ccc(OC)cc3)c(=O)c3c2c2ccccc2n3C)cc1	none (no result: CHX counter, Pf growth 48h, Pf growth 96h, Shiga toxin inh)
Cc1cc(C)c(OCC(=O)Nc2cccc(NC(=O)c3ccco3)c2)c(Br)c1	Pf growth 48h inconclusive, Pf growth 96h inconclusive, HCMV inh -75.9
O=C(NC1CCCCC1)c1ccc(-c2cccc([N+](=O)[O-])c2)o1	CHX counter 56, Pf growth 96h inconclusive, HCMV inh -69, Shiga toxin inh 74
O=C(NCc1cccnc1)c1ccc(-c2ccc(Cl)cc2)o1	none
COc1cc(C)ccc1OCCOc1ccccc1Cl	CHX counter 31, Shiga toxin inh 61
O=C(CSC1=NCCS1)N1CCN(c2ccc(Cl)cc2)CC1	HCMV inh -81.9

Bioassay records: PubChem BioAssay, National Center for Advancing Translational Sciences (NCATS)
